Records with an inconclusive call do not appear. The source made the active and inactive calls. Calls follow the shape of the dose curve; as a rule, active = well fitted activation curve with a large enough effect in the signal ratio in the repeat runs, with a control signal flat (not every such curve was filed as active); inconclusive = weak or mixed curves, or effect the other way; inactive = no such curve, though single readings can be large or run the other way; the % refers to the signal ratio.
molecular target: Androgen receptor (Homo sapiens) (UniProt P10275); assay: qHTS assay to identify small molecule agonists of the androgen receptor (AR) signaling pathway (AID 743036); conditions: HEK293 AR-UAS-bla GripTite, beta-lactamase FRET ratio, 16 h; series mostly up to 62.4 µM
Text: U.S. Tox21 Program National Center for Advancing Translational Sciences [NCATS] NIH Chemical Genomics Center [NCGC] U.S. Environmental Protection Agency [EPA] National Institutes of Environmental Health Sciences [NIEHS] National Toxicology Program [NTP] U.S. Food and Drug Administration [FDA] Tox21 Assay Overview: Androgen receptor (AR), a nuclear hormone receptor, plays a critical role in AR-dependent prostate cancer and other androgen related diseases. Endocrine disrupting chemicals (EDCs) and their interactions with steroid hormone receptors like AR may cause disruption of normal endocrine function as well as interfere with metabolic homeostasis, reproduction, developmental and behavioral functions. To identify the compounds that activate AR signaling, GeneBLAzer AR-UAS-bla-GripTite cell line (Invitrogen, Carlsbad, CA, USA) containing a beta-lactamase reporter gene under the control of an Upstream Activator Sequence (UAS) stably integrated into HEK293 cells was used to screen the Tox21 10K compound library.
Tox21 Assay Protocol Summary: AR-bla cells were dispensed at 2,000 cells/6 uL/well of assay medium into black wall/clear-bottom 1536-well plates using a Multidrop Combi (ThermoFisher Scientific, Waltham, MA) dispenser. After the assay plates were incubated at 37C and 5% CO2 for 4 h, 23 nL of compounds dissolved in DMSO, positive controls or DMSO only was transferred to the assay plate by a Pintool station (Kalypsys, San Diego, CA). The plates were incubated at 37C and 5% CO2 for 16 h. Then 1 uL of LiveBLAzerTM B/G FRET substrate was added using a Bioraptr Flying Reagent Dispenser (FRD) workstation (Beckman Coulter, Indianapolis, IN, USA). The plates were incubated at room temperature for 2 h, and fluorescence intensity was measured by an Envision plate reader (PerkinElmer, Shelton, CT).
% is scaled to controls: 0 for no effect and ±100 for the full control effect.

Androgen receptor (Homo sapiens), sequence (P10275 whole entry, looked up): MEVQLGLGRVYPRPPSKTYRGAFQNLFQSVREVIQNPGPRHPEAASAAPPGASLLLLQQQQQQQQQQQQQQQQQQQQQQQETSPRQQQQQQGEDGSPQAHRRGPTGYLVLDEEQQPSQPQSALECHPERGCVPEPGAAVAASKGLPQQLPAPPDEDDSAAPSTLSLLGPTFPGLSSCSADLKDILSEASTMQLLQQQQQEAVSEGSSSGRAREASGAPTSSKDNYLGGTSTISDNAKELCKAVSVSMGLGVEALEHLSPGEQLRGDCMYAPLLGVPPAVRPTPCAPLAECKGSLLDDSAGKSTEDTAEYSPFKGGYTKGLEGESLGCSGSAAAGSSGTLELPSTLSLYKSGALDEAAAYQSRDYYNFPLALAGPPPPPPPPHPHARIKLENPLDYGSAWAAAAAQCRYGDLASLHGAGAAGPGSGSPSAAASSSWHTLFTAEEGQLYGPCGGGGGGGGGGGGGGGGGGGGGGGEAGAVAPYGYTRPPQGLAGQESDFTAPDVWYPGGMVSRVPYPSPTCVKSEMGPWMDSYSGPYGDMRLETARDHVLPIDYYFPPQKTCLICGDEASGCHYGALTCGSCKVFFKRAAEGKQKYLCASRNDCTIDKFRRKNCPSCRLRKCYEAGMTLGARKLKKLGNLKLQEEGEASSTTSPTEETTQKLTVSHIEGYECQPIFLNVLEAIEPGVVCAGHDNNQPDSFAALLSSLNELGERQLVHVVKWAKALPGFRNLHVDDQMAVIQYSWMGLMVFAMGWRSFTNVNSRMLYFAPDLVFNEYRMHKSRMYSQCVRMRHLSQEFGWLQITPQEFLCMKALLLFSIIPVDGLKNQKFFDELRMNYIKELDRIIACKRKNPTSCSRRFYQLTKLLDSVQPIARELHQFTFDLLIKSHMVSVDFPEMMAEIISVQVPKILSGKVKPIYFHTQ

Row | SMILES | outcome | activation
1 | CCNc1nc(Cl)nc(NC(C)(C)C)n1 | inactive | 
2 | CC(C)N(Cc1ccccc1)C(=O)C(C)(C)C | inactive | 
3 | Clc1ccc(C(Cl)(Cl)Cl)cn1 | inactive | 
4 | CCOC(=O)NC(C)(C)Cc1ccc(Cl)cc1 | inactive | 
5 | CCCOc1nn(C(=O)NS(=O)(=O)c2ccccc2C(=O)OC)c(=O)n1C | inactive | 
6 | CNC(=O)NC(O)C(Cl)(Cl)Cl (configuration not stated) | inactive | 
7 | CCN[C@@H](C)Cc1ccccc1 | inactive | 
8 | CCC1(c2ccccc2)C(=O)N(COC)C(=O)N(COC)C1=O | inactive | 
9 | C[C@H]1CCCC(=O)CCC/C=C/c2cc(O)cc(O)c2C(=O)O1 | inactive | 
10 | CCC1(c2ccccc2)CCC(=O)NC1=O (configuration not stated) | inactive | 
11 | COC(=O)c1ccc(CBr)cc1 | inactive | 
12 | OP(O)c1ccccc1 | inactive | 
13 | C[C@H](N)C(=O)c1ccccc1 | inactive | 
14 | Clc1cc2c(cc1Cl)Oc1cc(Cl)c(Cl)cc1O2 |  | -3.9% [at 0.28 µM] (inactive)
15 | O=C/C=C/c1ccco1 | inactive | 
16 | CCC(C)(C#N)N=NC(C)(C#N)CC (configuration not stated) | inactive | 

Row | SMILES | outcome | activation
17 | CC[C@H](N)c1ccccc1 | inactive | 
18 | O=C(Cl)/C=C/C(=O)Cl | inactive | 
19 | N[C@@H]1C[C@H]1c1ccccc1 | inactive | 
20 | O=S1(=O)OCCO1 | inactive | 
21 | CN(C)C(=O)Oc1cc(OC(=O)N(C)C)cc(C(O)CNC(C)(C)C)c1 (configuration not stated) | inactive | 
22 | C[N+]1(C)CCCCC1 | inactive | 
23 | COP(=O)(O)OC | inactive | 
24 | CCN(CC)C1CCCCC1 | inactive | 
25 | C[C@H](CN1CCOCC1)C(C(=O)N1CCCC1)(c1ccccc1)c1ccccc1 | inactive | 
26 | COc1cccc([C@@]2(O)CCCC[C@@H]2CN(C)C)c1 | inactive | 
27 | CCOC(=O)CC(SP(=S)(OC)OC)C(=O)OCC (configuration not stated) | inactive | 
28 | CNC(=O)O/N=C(/CSC)C(C)(C)C | inactive | 
29 | CCOP(=S)(OCC)SCCl | inactive | 
30 | CCOC1Oc2ccc(OS(C)(=O)=O)cc2C1(C)C (configuration not stated) | inactive | 
31 | CNC(=O)Oc1ccccc1C(C)C | inactive | 
32 | CC[C@@H](CO)NC(=O)[C@@H]1C=C2c3cccc4[nH]cc(c34)C[C@H]2N(C)C1 | inactive | 
